# Experimental data reported in PMC11062922 (Nature Chemical Biology, 2023).
# Read-outs that look alike come from different tables or passages of the source.
# Tests used:
# Design in all cases: species or system human, MV4-11 + K-562 + COLO205 + SK-N-BE2 + OVCAR-8
# FECH = conditions: read-out: apparent Kd, n = 1
# FLT3 = conditions: read-out: apparent Kd; compound concentrations: 100 nM and 1000 nM (sheet 'Samples'), CATDS: 0.119493571435742; n = 1
# MELK = conditions: read-out: apparent Kd; compound concentrations: 100 nM and 1000 nM (sheet 'Samples'), CATDS: 0.102611877302843; n = 1
# MERTK = conditions: read-out: apparent Kd; compound concentrations: 100 nM and 1000 nM (sheet 'Samples'), CATDS: 0.11247191939654499; n = 1
# PDGFRB = conditions: read-out: apparent Kd, compound concentrations: 100 nM and 1000 nM (sheet 'Samples'), n = 1
# RET = conditions: read-out: apparent Kd, compound concentrations: 100 nM and 1000 nM (sheet 'Samples'), n = 1
# SIK2 = conditions: read-out: apparent Kd; compound concentrations: 100 nM and 1000 nM (sheet 'Samples'), CATDS: 0.136273413737004; n = 1
# EGFR = conditions: read-out: apparent Kd, n = 1
# PGK1 = conditions: read-out: apparent Kd; compound concentrations:100 nM and 1000 nM (sheet 'Samples'); n = 1
# EPHA1 = conditions: read-out: apparent Kd; compound concentrations: 100 nM and 1000 nM (sheet 'Samples'), CATDS: 0.14534883893422801; n = 1
# EPHB3 = conditions: read-out: apparent Kd; compound concentrations: 100 nM and 1000 nM (sheet 'Samples'), CATDS: 9.8269686784854801E-2; n = 1
# FYN = conditions: read-out: apparent Kd; compound concentrations: 100 nM and 1000 nM (sheet 'Samples'), CATDS: 0.110039828887459; n = 1
# RIPK2 = conditions: read-out: apparent Kd, compound concentrations: 100 nM and 1000 nM (sheet 'Samples'), n = 1
# RIPK3 = conditions: read-out: apparent Kd; compound concentrations: 100 nM and 1000 nM (sheet 'Samples'), CATDS: 0.215705247056383; n = 1
# TGFBR2 = conditions: read-out: apparent Kd; compound concentrations: 100 nM and 1000 nM (sheet 'Samples'), CATDS: 0.121800483782391; n = 1
# EPHB6 = conditions: read-out: apparent Kd, n = 1
# NQO2 = conditions: read-out: apparent Kd; compound concentrations:100 nM and 1000 nM (sheet 'Samples'); n = 1
# PIK3CG = conditions: read-out: apparent Kd, compound concentrations: 100 nM and 1000 nM (sheet 'Samples'), n = 1
# PLK1 = conditions: read-out: apparent Kd, n = 1
# EPHA5 = conditions: read-out: apparent Kd; compound concentrations: 100 nM and 1000 nM (sheet 'Samples'), CATDS: 0.352465913660859; n = 1
# PIK3CD = conditions: read-out: apparent Kd, n = 1
# NTRK1 = conditions: read-out: apparent Kd; compound concentrations:100 nM and 1000 nM (sheet 'Samples'); n = 1
# PDXK = conditions: read-out: apparent Kd; compound concentrations:100 nM and 1000 nM (sheet 'Samples'); n = 1
# ERBB3 = conditions: read-out: apparent Kd; compound concentrations: 100 nM and 1000 nM (sheet 'Samples'), CATDS: 0.19609805104920999; n = 1
# MAP4K5 = conditions: read-out: apparent Kd; compound concentrations: 100 nM and 1000 nM (sheet 'Samples'), CATDS: 0.26674698552626502; n = 1
# NLK = conditions: read-out: apparent Kd; compound concentrations: 100 nM and 1000 nM (sheet 'Samples'), CATDS: 0.30347996318959403; n = 1
# FLT4 = conditions: read-out: apparent Kd; compound concentrations: 100 nM and 1000 nM (sheet 'Samples'), CATDS: 0.213105830255753; n = 1
# GAK = conditions: read-out: apparent Kd; compound concentrations: 100 nM and 1000 nM (sheet 'Samples'), CATDS: 0.27304535513380701; n = 1
# MAP2K5 = conditions: read-out: apparent Kd; compound concentrations: 100 nM and 1000 nM (sheet 'Samples'), CATDS: 0.176800836122779; n = 1
# IARS = conditions: read-out: apparent Kd; compound concentrations:100 nM and 1000 nM (sheet 'Samples'); n = 1
# NQO1 = conditions: read-out: apparent Kd; compound concentrations:100 nM and 1000 nM (sheet 'Samples'); n = 1
# TTN = conditions: read-out: apparent Kd; compound concentrations: 100 nM and 1000 nM (sheet 'Samples'), CATDS: 0.640536562241112; n = 1
# [1] = compound concentrations:100 nM and 1000 nM (sheet 'Samples')
structure (smiles),measurement,setting,value
COc1cc2c(cc1OC)C(=C(Nc1ccccc1)c1cccc(CN)c1)C(=O)N2 [BIBF0846CL],potency estimated from few doses,"FECH; compound concentrations: 100 nM and 1000 nM (sheet 'Samples'), CATDS: 0.35888442724353598",62.1 nM
same,potency estimated from few doses,FLT3,829 nM
same,potency estimated from few doses,MELK,1410 nM
same,potency estimated from few doses,MERTK,1010 nM
same,potency estimated from few doses,PDGFRB; CATDS: 0.104628993679762,1310 nM
same,potency estimated from few doses,RET; CATDS: 0.43241388330783698,45.3 nM
same,potency estimated from few doses,SIK2,560 nM
CS(=O)(=O)CCNCc1nc(-c2ccc3ncnc(Nc4ccc(OCc5cccc(F)c5)c(Cl)c4)c3c2)cs1.Cl [GW583340C],potency estimated from few doses,"EGFR; compound concentrations: 100 nM and 1000 nM (sheet 'Samples'), CATDS: 0.528390210256103",96.3 nM
same,potency estimated from few doses,PGK1,119 nM
CC(C)(C)c1ccc2nccc(Nc3cccc(O)c3)c2c1 [GW856795X],potency estimated from few doses,EPHA1,443 nM
same,potency estimated from few doses,EPHB3,1450 nM
same,potency estimated from few doses,FYN,960 nM
same,potency estimated from few doses,RET; CATDS: 0.126385665807943,634 nM
same,potency estimated from few doses,RIPK2; CATDS: 0.476664898558677,52 nM
same,potency estimated from few doses,RIPK3,192 nM
same,potency estimated from few doses,TGFBR2,703 nM
Cc1cc(-c2ccccn2)cc(C)c1/C=C/c1cncc(-c2nn[nH]n2)c1.Cl [GW459057A],potency estimated from few doses,EPHB6; [1],162 nM
same,potency estimated from few doses,NQO2,1420 nM
CS(=O)(=O)CCNCc1coc(-c2ccc3ncnc(Nc4ccc(OCc5ccccc5)cc4)c3c2)c1 [GW566221B],potency estimated from few doses,"EGFR; compound concentrations: 100 nM and 1000 nM (sheet 'Samples'), CATDS: 0.90978509927548601",43.8 nM
same,potency estimated from few doses,RIPK2; CATDS: 0.34472781375122202,839 nM
COc1ccc2ncnc(Nc3ccc(OCc4ccccc4)cc3)c2c1.Cl [GI261520A],potency estimated from few doses,"EGFR; compound concentrations: 100 nM and 1000 nM (sheet 'Samples'), CATDS: 0.82087147453604603",67.2 nM
same,potency estimated from few doses,PIK3CG; CATDS: 0.25285428644367502,1240 nM
same,potency estimated from few doses,RIPK2; CATDS: 0.26130568040748398,1100 nM
NC(=O)c1sc(-n2cnc3ccccc32)cc1OCc1ccccc1F [GSK1024306A],potency estimated from few doses,"FECH; compound concentrations: 100 nM and 1000 nM (sheet 'Samples'), CATDS: 0.40591450620250102",2130 nM
same,potency estimated from few doses,"PLK1; compound concentrations: 100 nM and 1000 nM (sheet 'Samples'), CATDS: 0.65086071220868402",781 nM
CC(=O)Nc1cccc(C#Cc2cncnc2Nc2ccc(OCc3cccc(F)c3)c(Cl)c2)n1 [GW794726X],potency estimated from few doses,"EGFR; compound concentrations: 100 nM and 1000 nM (sheet 'Samples'), CATDS: 0.81532426513796596",184 nM
same,potency estimated from few doses,PIK3CG; CATDS: 0.36055601865019399,1440 nM
Cn1cc(C2=C(c3c[nH]c4ccccc34)C(=O)NC2=O)c2ccccc21 [RO0317884-000],potency estimated from few doses,EPHA5,1650 nM
same,potency estimated from few doses,"PIK3CD; compound concentrations: 100 nM and 1000 nM (sheet 'Samples'), CATDS: 0.85995893919281496",146 nM
Cl.c1ccc(Cc2nc3ccc(Nc4ncnc5ccccc45)cc3[nH]2)cc1 [GR269666A_KCGS],potency estimated from few doses,EGFR; [1],76 nM
same,potency estimated from few doses,NTRK1,1110 nM
same,potency estimated from few doses,PDXK,1550 nM
Nc1ncc(-c2ccncc2)c2scc(-c3ccc4c(c3)CCN4C(=O)Cc3ccccc3)c12 [GSK2592465A],potency estimated from few doses,"EPHB6; compound concentrations: 100 nM and 1000 nM (sheet 'Samples'), CATDS: 0.25930053020636601",885 nM
same,potency estimated from few doses,ERBB3,1700 nM
same,potency estimated from few doses,MAP4K5,837 nM
same,potency estimated from few doses,NLK,660 nM
Cc1cc(-c2ccco2)cc(C)c1/C=C/c1cncc(-c2nn[nH]n2)c1.Cl [GW458344A],potency estimated from few doses,EPHB6; [1],401 nM
COc1ccc(N2Cc3cnc(Nc4ccccc4)nc3N([C@@H]3CC[C@@H](O)C3)C2=O)cc1 [RO4383596-000],potency estimated from few doses,"EPHB6; compound concentrations: 100 nM and 1000 nM (sheet 'Samples'), CATDS: 0.20218817743622799",1300 nM
same,potency estimated from few doses,FLT4,1170 nM
same,potency estimated from few doses,GAK,756 nM
same,potency estimated from few doses,MAP2K5,1750 nM
same,potency estimated from few doses,PDGFRB; CATDS: 0.165477129932846,2060 nM
COc1cc2ncn(-c3cc(OCc4ccc(S(C)(=O)=O)cc4)c(C(N)=O)s3)c2cc1OC [GW869979X],potency estimated from few doses,FECH; [1],2080 nM
same,potency estimated from few doses,IARS,2020 nM
same,potency estimated from few doses,NQO1,2010 nM
same,potency estimated from few doses,PIK3CD; [1],120 nM
same,potency estimated from few doses,PLK1; [1],1110 nM
c1ccc(COc2ccc(Nc3ncnc4ccc(-c5ccco5)cc34)cc2)cc1 [GW284372X],potency estimated from few doses,"EGFR; compound concentrations: 100 nM and 1000 nM (sheet 'Samples'), CATDS: 0.410036232309059",781 nM
same,potency estimated from few doses,TTN,304 nM
COc1cc2ncnc(Nc3ccc(C)c(O)c3)c2cc1OC.Cl [GW410563A],potency estimated from few doses,"EGFR; compound concentrations: 100 nM and 1000 nM (sheet 'Samples'), CATDS: 0.29565759118255602",439 nM
same,potency estimated from few doses,RET; CATDS: 0.33989373739411199,326 nM
same,potency estimated from few doses,RIPK2; CATDS: 0.37374612171419203,272 nM
